The source of these data is PubChem BioAssay.

Active and inactive are the calls of the source.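 The calls were made as follows: active = compounds whose cell count with miR-34 switched on is under 0.7 times the count with it off; inactive = the rest.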

The assay in a line: sensitizers of A549 cells to miR-34 induction, primary screen, imaging, A549 dox-inducible miR-34, nuclei and caspase counts (AID 1347080). Also: test concentration not given here. The settings on record: A549 miR-34 inducible, Hoechst nuclei count, 48 h.
Where [1] appears, read: stronger effect = lower value, cell number ratio, induced over uninduced.
Where [2] appears, read: measured here: relative caspase fold change +Dox/-Dox.
[3] abbreviates: measured here: total cells with miR-34 induction, stronger effect = lower value.
[4] abbreviates: measured here: total cells without miR-34 induction.

As for `NCCCNCCCCN(CCCN)[N+]([O-])=NO`, the fold change reads like this: under setting [1], 1.02 (inactive); under setting [2], 1.33. In addition, the cell count came out at 5980 under setting [3] and 5880 under setting [4].

Regarding `CCN(CC)c1ccc(C2=C(Cl)C(=O)c3ncccc3C2=O)cc1`, the fold change reads like this: under setting [1], 1.01 (inactive); under setting [2], 1.74. The cell count under setting [3] worked out at 4440 and the cell count under setting [4] is 4390.

Consider `CCCCC[C@](C)(O)/C=C/[C@H]1C(=O)C[C@H](O)[C@@H]1C/C=C\CCCC(=O)O`, for which the fold change reads like this: under setting [1], 1.01 (inactive); under setting [2], 0.91. In addition, the cell count came to 5200 under setting [3] and 5160 under setting [4].

Take `CCCCCCCCCCCCCCCCOC[C@H](COP(=O)([O-])OCC[N+](C)(C)C)SC(=O)CCCCCC`: the fold change is 0.987 (inactive) under setting [1] and 1.56 under setting [2]. The cell count was determined as 5880 under setting [3] and 5950 under setting [4].

Consider `CCCCCCCC/C=C\CCCCCCCC(=O)c1nc2ncccc2o1`, for which the fold change was 0.938 (inactive) under setting [1] and 0.974 under setting [2]. The cell count by setting is: under setting [3], 5390; under setting [4], 5740.

As to `COc1ccc(/C=C/c2cc(Cl)cc(Cl)c2)cc1`, the fold change runs as follows: under setting [1], 1.04 (inactive); under setting [2], 0.753. For the same compound, the cell count is, setting by setting: under setting [3], 5410; under setting [4], 5220.

Turning to `O=C(O)c1c[nH]c2c(ccc3cccnc32)c1=O`, the fold change is 0.93 (inactive) under setting [1] and 0.866 under setting [2]. Besides, the cell count is, setting by setting: under setting [3], 5740; under setting [4], 6180.

Turning to `C=C(N)N[C@@H](CCC(=O)O)C(=O)O`, the fold change was 0.873 (inactive) under setting [1] and 0.849 under setting [2]. The cell count runs as follows: under setting [3], 8430; under setting [4], 9660.

`CCCCCCCCCCCCCCCCCC(=O)NCCO`: the fold change under setting [1] was 0.986 (inactive) and the fold change under setting [2] was 1.01. Also, the cell count was 6030 under setting [3] and 6120 under setting [4].

For the compound `CCCCC[C@H](O)/C=C/[C@H]1[C@@H](O)CC(=O)[C@@H]1CCCCCCC(=O)O`, the fold change is 0.965 (inactive) under setting [1] and 1.07 under setting [2]. For the same compound, the cell count is, setting by setting: under setting [3], 5320; under setting [4], 5510.

As for `COc1c(O)c2c(=O)cc(OC)c3c4c(OC)cc(=O)c5c(O)c(OC)c(C[C@@H](C)OC(=O)c6ccccc6)c(c(c1C[C@@H](C)OC(=O)Oc1ccc(O)cc1)c23)c54`, the fold change runs as follows: under setting [1], 0.961 (inactive); under setting [2], 0.723. The cell count reads like this: under setting [3], 2210; under setting [4], 2300.

`CCCCCCCCCCCCCCCC(=O)SCCOP(=O)([O-])OCC[N+](C)(C)C`: the fold change was 1.04 (inactive) under setting [1] and 0.949 under setting [2]. For the same compound, the cell count stood at 6100 under setting [3] and 5890 under setting [4].

Take `CCCCCCCC/C=C\CCCCCCCCOCCOP(=O)([O-])OCC[N+](C)(C)C`: the fold change runs as follows: under setting [1], 0.927 (inactive); under setting [2], 0.887. Also, the cell count reads like this: under setting [3], 5510; under setting [4], 5950.

For `COc1cc(/C=C/C(=O)N2CCCCCC2)cc(OC)c1OC`, the fold change is 0.968 (inactive) under setting [1] and 0.988 under setting [2]. Besides, the cell count came out at 7660 under setting [3] and 7910 under setting [4].

For the compound `CCCC/C=C\CCCCCCCC(=O)OC`, the fold change was 1.02 (inactive) under setting [1] and 0.704 under setting [2]. Further, the cell count runs as follows: under setting [3], 5700; under setting [4], 5570.

With `C=C1C[C@@H](O)[C@H](/C=C/[C@@H](O)CCCCC)[C@H]1C/C=C\CCCC(=O)O`, the fold change reads like this: under setting [1], 0.899 (inactive); under setting [2], 1.24. The cell count turned out to be 5620 under setting [3] and 6250 under setting [4].

Regarding `CCCCCCCCCCOc1ccc(OCC(=O)Cn2cc(C(=O)OC)c3cc(C(=O)O)ccc32)cc1`, the fold change reads like this: under setting [1], 0.961 (inactive); under setting [2], 0.386. Further, the cell count came out at 6240 under setting [3] and 6490 under setting [4].

Turning to `CCCCCCCCCC(=O)N[C@@H](CN1CCOCC1)[C@@H](O)c1ccccc1`, the fold change by setting is: under setting [1], 0.924 (inactive); under setting [2], 0.927. Moreover, the cell count came out at 5480 under setting [3] and 5940 under setting [4].

Take `O=C(CCCCCc1ccccc1)c1nc2ncccc2o1`: the fold change was 1.06 (inactive) under setting [1] and 0.866 under setting [2]. Besides, the cell count was found to be 5480 under setting [3] and 5190 under setting [4].

Regarding `CCCCCC(=O)CC[C@H]1[C@H](O)CC(=O)[C@@H]1CCCCCCC(=O)O`, the fold change is, setting by setting: under setting [1], 0.94 (inactive); under setting [2], 1.43. Besides, the cell count was 5620 under setting [3] and 5980 under setting [4].

Take `COc1ccc(-c2nc3cc(F)ccc3s2)cc1OC`: the fold change reads like this: under setting [1], 0.915 (inactive); under setting [2], 0.244. Besides, the cell count is, setting by setting: under setting [3], 4920; under setting [4], 5370.

For `O=C(O)CCC/C=C\C[C@@H]1[C@@H](CCC(=O)CCc2ccccc2)[C@H](O)C[C@@H]1O`, the fold change is 0.934 (inactive) under setting [1] and 1.4 under setting [2]. Further, the cell count was 5970 under setting [3] and 6390 under setting [4].

Turning to `CCCC[C@H](C)C[C@H](O)/C=C/[C@@H]1[C@@H](CCCCCCC(=O)O)[C@@H](O)C[C@H]1O`, the fold change under setting [1] is 0.931 (inactive) and the fold change under setting [2] is 1.78. Also, the cell count by setting is: under setting [3], 5490; under setting [4], 5900.

For `CCCCC[C@H](O)/C=C/[C@H]1C=CC(=O)[C@@H]1CCCCCCC(=O)OCC`, the fold change under setting [1] is 0.941 (inactive) and the fold change under setting [2] worked out at 1.83. Moreover, the cell count turned out to be 5280 under setting [3] and 5620 under setting [4].

In the case of `CCCCCCOC(=O)[C@@]1(O)CC2OC1(C)n1c3ccccc3c3c4c(c5c6ccccc6n2c5c31)C(=O)NC4` (some centres not stated), the fold change under setting [1] is 0.758 (inactive) and the fold change under setting [2] came out at 1.42. The cell count under setting [3] stood at 4880 and the cell count under setting [4] amounted to 6430.

As to `COc1ccc2c(c1)c(CC(=O)Nc1ccc(NC(C)=O)cc1)c(C)n2C(=O)c1ccc(Cl)cc1`, the fold change runs as follows: under setting [1], 1.05 (inactive); under setting [2], 1.43. The cell count under setting [3] came out at 5880 and the cell count under setting [4] came to 5610.

As to `O=C(NCc1ccc(Cl)c(Cl)c1)O[C@H]1CCc2ccccc21`, the fold change runs as follows: under setting [1], 1.02 (inactive); under setting [2], 1.19. In addition, the cell count reads like this: under setting [3], 5770; under setting [4], 5680.

For the compound `CCCCCCCC/C=C\CCCCCCCCCCCC(=O)O`, the fold change by setting is: under setting [1], 1.01 (inactive); under setting [2], 0.826. Further, the cell count under setting [3] turned out to be 6030 and the cell count under setting [4] was 5990.
